IL-1B inflam inh – qHTS for Inhibitors of Inflammasome Signaling: IL-1-beta AlphaLISA Primary Screen | activity change, % at 57.5 µM | 4.7% of 360,000 active | AID 743279, 2014 | THP-1 LPS/ATP IL-1B secretion, AlphaLISA, 16 h; stronger effect = lower value; in the data active = activity change below about -50%; inconclusive = mostly about -30% to -49%
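THP-1 cells pretreated 1 hr with compounds (up to 57.5 uM final), then stimulated with LPS (250 ng/mL final) plus ATP (1.25 mM final); secreted IL-1B measured by AlphaLISA after 16 hr, decreased signal indicating inhibition.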
HepG2 tox-1 – qHTS for Inhibitors of TGF-b: Cytotox Counterscreen. HepG2 CAGA-GFP viability, ATP luminescence, 18 h. Potency, µM (series often up to 46.1 µM), hits mostly cytotoxic. 0.76% of 410,000 active
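CellTiter-Glo luminescence gave cytotoxicity after 18 hours at 37 degrees C. The cells were HepG2 CAGA-GFP in 1% FBS DMEM, stimulated with 500 pg/mL TGF-beta after compound addition. %Activity was normalised to no-cell wells (complete cell-killing) and DMSO (no toxicity), and curves were fitted and classified.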
TDP1 cell noCPT – qHTS for Inhibitors of human tyrosyl-DNA phosphodiesterase 1 (TDP1): qHTS in cells in absence of CPT; DT40 Tdp1-/- hTDP1 cells, no CPT, ATP luminescence, 48 h; Potency, µM (series often up to 46.2 µM), most hits filed as inhibitors; 15% of 420,000 active; also: nearly all actives have a fitted effect of over 55% in size
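Growth of hTDP1-complemented DT40 Tdp1-knockout cells is measured by ATP luminescence after at least 48 hr compound exposure at 37 °C, with DMSO substituting for the 20 nM CPT used in the parallel screen.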
DT40 TDP1 CPT – qHTS for Inhibitors of human tyrosyl-DNA phosphodiesterase 1 (TDP1): qHTS in cells in presence of CPT; chicken DT40 Tdp1-/-;hTDP1 cells + 20 nM CPT, ATP luminescence, 48 h; Potency, µM (series often up to 46.2 µM), actives largely listed as inhibitors; 12% of 420,000 active; also: nearly all actives have a fitted effect of over 55% in size
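Chicken DT40 Tdp1-/- cells complemented with human TDP1, 400 cells/well, exposed to compounds plus 20 nM camptothecin for at least 48 h at 37 C; viability read as ATP content by CellTiter-Glo luminescence.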
TGFb SMAD3 inh – qHTS for Inhibitors of TGF-b; Potency, µM (doses to about 46.1 µM), hits mostly inhibitors; AID 588855, 2011; 1.2% of 410,000 active; HepG2 CAGA-GFP TGF-b/SMAD3 reporter, GFP fluorescence, 18 h; TGF-beta stimulated, 500 pg/mL final; also: nearly all actives have a fitted effect of over 65% in size
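TGF-beta reporter screen: HEPG2 CAGA-GFP, 1% FBS, 500 pg/mL TGF-beta final, 18 h; per-cell GFP summed per well; curves fitted and categorized by class.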
TDP1 block – qHTS Assay for Inhibitors of Tyrosyl-DNA Phosphodiesterase (TDP1); Tyrosyl-DNA phosphodiesterase 1 (Homo sapiens), Q9NUW8; Potency, µM (titrated, usually from 130 µM), hits mostly inhibitors; recombinant TDP1, AlphaScreen DNA substrate cleavage; 0.28% of 350,000 active; also: nearly all actives have a fitted effect of over 40% in size
Target sequence (Q9NUW8 whole entry, looked up): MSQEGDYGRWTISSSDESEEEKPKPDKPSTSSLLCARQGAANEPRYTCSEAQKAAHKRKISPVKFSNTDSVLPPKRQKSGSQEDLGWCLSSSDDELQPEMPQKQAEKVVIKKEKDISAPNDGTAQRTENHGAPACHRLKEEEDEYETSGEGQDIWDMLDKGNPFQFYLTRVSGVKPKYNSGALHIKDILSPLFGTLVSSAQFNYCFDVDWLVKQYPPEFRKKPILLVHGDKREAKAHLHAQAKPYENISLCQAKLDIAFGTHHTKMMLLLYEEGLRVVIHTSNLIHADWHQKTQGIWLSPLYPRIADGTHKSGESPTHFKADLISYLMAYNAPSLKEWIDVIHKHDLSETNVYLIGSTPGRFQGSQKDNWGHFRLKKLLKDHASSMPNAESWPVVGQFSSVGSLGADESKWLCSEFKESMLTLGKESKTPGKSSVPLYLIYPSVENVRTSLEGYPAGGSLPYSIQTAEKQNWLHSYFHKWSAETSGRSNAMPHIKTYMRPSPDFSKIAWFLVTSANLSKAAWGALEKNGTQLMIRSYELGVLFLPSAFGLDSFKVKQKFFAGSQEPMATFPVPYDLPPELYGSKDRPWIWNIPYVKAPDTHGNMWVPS
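Signal: AlphaScreen proximity between streptavidin donor and anti-FITC acceptor beads on intact substrate. Reaction: Tdp1 1 nM, substrate 15 nM final, 5 min RT after 15 min compound preincubation.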
TGFb confirm – qHTS for Inhibitors of TGF-b: Confirmation of Cherry Picks | shares compounds with TGFb SMAD3 inh | HepG2 CAGA-GFP TGF-b reporter, GFP fluorescence, 18 h; cells stimulated with TGF-beta, 500 pg/mL | Potency, µM (top dose mostly 46.1 µM), actives largely listed as inhibitors | 63% of 1,600 active; also: nearly all actives have a fitted effect of over 65% in size
HepG2 tox-2 – qHTS for Inhibitors of TGF-b: Cytotox Counterscreen for Cherry Picks; Potency, µM (series often up to 46.1 µM), hits mostly inhibitors; shares compounds with TGFb SMAD3 inh; AID 720535, 2013; 27% of 1,600 active; HepG2 CAGA-GFP viability, ATP luminescence, 18 h; cells stimulated with TGF-beta, 500 pg/mL; also: nearly all actives have a fitted effect of over 70% in size
TGFb CCL64 inh – qHTS for Inhibitors of TGF-b: CCL64 Cells Orthogonal Assay for Cherry Picks; shares compounds with TGFb SMAD3 inh; CCL64 CAGA-GFP reporter, TGF-b stimulated, GFP fluorescence, 18 h; Potency, µM (highest dose often 46.1 µM), actives largely listed as inhibitors; 41% of 1,600 active; also: nearly all actives have a fitted effect of over 65% in size
COP TGFb inh – qHTS for Inhibitors of TGF-b: Hit Validation in HepG2 Cells using COP promoter | shares compounds with TGFb SMAD3 inh | AID 720537, 2013 | HepG2 COP-GFP TGF-b reporter, GFP fluorescence, 18 h; cells stimulated by added recombinant TGF-beta | Potency, µM (titrated, usually from 46.1 µM), usual class: inhibitors | 3% of 1,600 active; also: nearly all actives have a fitted effect of over 70% in size
A number is an active result; i = inactive; ? = inconclusive; nt = no result given; [ ] = remark or other dose. Sampled rows, rich in hits. Any-hit rate of the full collection: about 18%. Unless noted, calls follow the shape of the dose curve; as a rule, active = well fitted curve in the direction sought with a large enough effect; inconclusive = small, poorly fitted or top-dose-only effect, or another doubt; inactive = no such curve, though single readings can be large; an effect the other way counts as inactive or inconclusive.

SMILES	IL-1B inflam inh	HepG2 tox-1	TDP1 cell noCPT	DT40 TDP1 CPT	TGFb SMAD3 inh	TDP1 block	TGFb confirm	HepG2 tox-2	TGFb CCL64 inh	COP TGFb inh
COc1ccccc1N1CCN(C(c2ccc(Cl)cc2)c2nnc(-c3cccc(F)c3)o2)CC1 (centres undefined)	nt	i	?	?	i	i	nt	nt	nt	nt
COc1ccc(C(=O)NN(C)c2nc(C(F)(F)F)nc3ccccc23)cc1	i	i	0.21µM	0.18µM	?	i	?	i	?	i
O=c1cc(NS(=O)(=O)c2ccccc2)nc(SCc2ccc(Cl)cc2)[nH]1	-56	i	i	i	4µM	i	?	i	18µM	i
CN(CCc1ccccn1)S(=O)(=O)c1ccc(F)cc1	i	i	i	i	?	i	nt	nt	nt	nt
COc1ccc2c(c1)c1nnc(SC(C)C)nc1n2C	nt	nt	?	i	nt	nt	nt	nt	nt	nt
CC1CCCN(S(=O)(=O)c2ccc(S(=O)(=O)NC(C)c3cccs3)cc2)C1 (centres undefined)	i	i	?	?	?	i	?	i	i	i
O=C(NC(=S)Nc1ccc(Br)c(Cl)c1)C1CC1	i	i	i	i	1.6µM	i	0.82µM	2.1µM	?	i
COc1ccc2nc3cc(Cl)ccc3c(NCCCN3CCN(CCCNc4c5ccc(Cl)cc5nc5ccc(OC)cc45)CC3)c2c1	nt	nt	nt	nt	nt	i	nt	nt	nt	nt
CC(=O)Nc1ccc(NC(=O)CSc2nnc(NC(=O)c3ccc(Br)o3)s2)cc1	i	i	i	i	i	i	nt	nt	nt	nt
O=C(NCC1CCCN1S(=O)(=O)c1cccs1)C(=O)Nc1ccc(F)cc1F (centres undefined)	i	i	?	?	i	i	nt	nt	nt	nt
COc1ccc(Nc2nc(-c3ccccc3)nc3ccccc23)cc1	-95	i	?	?	?	nt	?	i	?	i
CC1CCCN(S(=O)(=O)c2ccc(NC(=O)CN3CCN(C)CC3)cc2)C1 (centres undefined)	i	i	i	?	i	i	nt	nt	nt	nt
Cc1ccc(Nc2nc(-c3cccnc3)nc3ccccc23)cc1	-67	20µM	8.2µM	18µM	?	nt	?	?	?	i
O=C(CCN1C(=O)C2CCCCC2C1=O)N1CCN(S(=O)(=O)c2ccccc2)CC1 (centres undefined)	i	i	i	i	i	nt	nt	nt	nt	nt
CCOc1cc(/C=N/NC(=O)c2ccccc2-n2cccc2)ccc1O	i	i	?	?	i	i	nt	nt	nt	nt
O=C1/C(=C/c2ccccc2[N+](=O)[O-])COc2ccccc21	-104	i	?	2.6µM	7.9µM	i	2.1µM	10µM	2.3µM	i
CN=c1sc2c(n1C)C(=O)c1ccccc1C2=O	?	2.2µM	5.8µM	4.1µM	1.4µM	nt	1.8µM	2.6µM	5.2µM	4.6µM
O=C(c1ccc(F)cc1)C(CN1CCOCC1)c1ccccc1 (centres undefined)	-64	18µM	1.3µM	1.8µM	3.5µM	i	7.3µM	16µM	3.7µM	?
Cc1csc(=O)n1CCC(=O)OCc1nnc(-c2ccc([N+](=O)[O-])cc2)o1	i	i	i	i	i	i	nt	nt	nt	nt
Cc1nc2c(c(=O)c3ccccc3n2C)c(=O)n1C1CCCCCC1	i	i	i	i	i	nt	nt	nt	nt	nt
O=C(O)c1ccc2c(c1)C(=O)N(c1ccc([N+](=O)[O-])cn1)C2=O	i	i	i	i	i	nt	nt	nt	nt	nt
O=C(C1=C[C@@H](C2CCCCC2)C[C@@H](OCc2ccc(CO)cc2)O1)N1CCN(Cc2ccc3c(c2)OCO3)CC1	-63	i	16µM	?	11µM	i	21µM	i	?	i
COc1ccc(CN2Cc3ccccc3OC(c3ccccc3OC)C2)cc1O (centres undefined)	nt	nt	?	i[9.04 µM]	nt	nt	nt	nt	nt	nt
O=C(Nc1c(-c2ccccc2)[nH][nH]c1=O)c1cccs1	i	nt	i	i	nt	nt	nt	nt	nt	nt
Cc1nc(NC(=O)/C=C/c2ccc(C(C)(C)C)cc2)sc1C(=O)N(C)C	i	i	?	?	i	i	nt	nt	nt	nt
CNCC(C)COc1ccccc1OCc1ccccc1 (centres undefined)	i	i	?	?	i	i	nt	nt	nt	nt
COc1ccc(-c2coc3c(C(=O)NCC(C)C)cccc23)c(C)c1	i	i	?	?	?	nt	13µM	?	?	i
CCN(c1ccccc1)S(=O)(=O)c1cc(C(=O)Nc2cccc(Cl)c2)ccc1F	i	i	?	?	10µM	i	9.2µM	?	15µM	i
O=S(Cc1ccc(Br)cc1)Cc1nnc(SCc2c(F)cccc2Cl)n1-c1ccccc1 (centres undefined)	-62	i	9.2µM	15µM	?	i	12µM	?	15µM	i
O=C(NN1CCOCC1)C12CC3CC(CC(C3)C1)C2	i	i	i	i	i	i	nt	nt	nt	nt

Source: PubChem
